# KLK7 zymogen act – activators of human kallikrein-7 zymogen. P49862. activation, % at 7 µM. purified proKLK7, EDANS-DABCYL substrate fluorescence; 100% is mature enzyme control, 0% vehicle. 0.9% of 370,000 active;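 active means activation above the mean of all tested compounds plus 3 SD, computed per campaign excluding outliers beyond control limits, cut at about 13% in these data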
# FGF22 binding – shifts melting point of recombinant human FGF22. recombinant FGF22 thermal shift, SYPRO orange fluorescence; percent of sucrose octasulfate shift, DMSO zero. activity (Tm shift, normalised), % at 9.99 µM. Q9HCT0. 1.5% of 340,000 active. AID 651658;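 active means mean Tm shift, scaled 0 neutral to 100 positive control, at about 1.3% or above, every replicate too, limit read from the data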
# ADAM17 inh – inhibitors of human ADAM17. P78536. recombinant ADAM17, EDANS/DABCYL FRET peptide cleavage. inhibition, % at 6.95 µM. 0.83% of 370,000 active. AID 720648;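 active means inhibition above the mean of compounds lying between control limits plus 3 SD, set per campaign, cut at about 8.5% in these data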;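 further: 0% = DMSO-only wells as the low control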
# Ecoli rRNA inh – inhibitors of bacterial rRNA selective over humanized ribosomes; E. coli WT GFP vs humanized-ribosome RFP mutants, fluorescence, 24 h; active compounds read low; DMSO median 0, no signal -100; GFP signal change (wild-type ribosome), % (test concentration not listed); 1.6% of 350,000 active;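 active means significant combined selectivity score with lowered wild-type GFP, culture density cut under 30%, mutant RFP and density less affected; inactive means any of these conditions unmet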
# ADAM10 inh – inhibits human ADAM10; O14672; recombinant ADAM10, EDANS/DABCYL FRET peptide cleavage, 3 h; inhibition, % at 7 µM; 0.62% of 370,000 active;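 active means inhibition above a per-campaign cutoff equal to the mean of compounds falling between control-based bounds plus 3 SD, cut at about 20% in these data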;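 further: 0% = DMSO wells while the 100% control is not disclosed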
# Target sequence (O14672 214-748 limits assumed): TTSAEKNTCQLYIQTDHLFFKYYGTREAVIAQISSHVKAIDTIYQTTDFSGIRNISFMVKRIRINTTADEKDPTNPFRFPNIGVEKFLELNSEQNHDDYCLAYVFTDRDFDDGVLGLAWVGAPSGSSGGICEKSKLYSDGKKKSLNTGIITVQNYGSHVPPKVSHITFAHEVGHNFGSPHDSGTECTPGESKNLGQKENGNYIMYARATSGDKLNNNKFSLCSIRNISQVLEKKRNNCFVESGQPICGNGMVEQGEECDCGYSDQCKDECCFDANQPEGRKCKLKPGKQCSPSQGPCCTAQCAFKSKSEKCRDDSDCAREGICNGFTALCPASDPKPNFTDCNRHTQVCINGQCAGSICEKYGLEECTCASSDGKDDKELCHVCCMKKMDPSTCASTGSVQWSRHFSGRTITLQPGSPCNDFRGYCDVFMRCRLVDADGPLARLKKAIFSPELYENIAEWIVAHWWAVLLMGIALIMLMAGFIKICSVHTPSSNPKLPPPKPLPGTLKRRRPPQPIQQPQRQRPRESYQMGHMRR
# The depositor's hits bear a star; nt = not tested or not shown. Only some compounds are listed: those with a hit (about 3.8% of all), similar ones and a draw of the others.
SMILES,KLK7 zymogen act,FGF22 binding,ADAM17 inh,Ecoli rRNA inh,ADAM10 inh
CCC(=O)N1[C@@H]2c3cccc(=O)n3C[C@@H]2[C@@H](CO)[C@@H]1C(=O)NC1CCCC1,nt,nt,nt,-0.1,nt
CCOC(=O)CSC1=C(C#N)C(c2sccc2C)C(C(C)=O)=C(C)N1 (stereo unspecified),1.6,-0.2,-3.7,-39.6*,-6.2
O=S(=O)(c1ccc(F)cc1)N1CCCCN2[C@H](CO)[C@H](c3ccc(C#CC4CC4)cc3)[C@H]2C1,nt,-0.4,nt,-45.0,nt
O=C(O)c1cccc([N+](=O)[O-])c1C(=O)Nc1nc2ccccc2s1,-0.1,43.4*,-3.1,6.6,-1.4
COCCNC(=O)C[C@H]1CC[C@H]2[C@@H](COC[C@H](O)CN2C(=O)Nc2ccccc2OC)O1,nt,0.1,nt,-10.0,nt
O=C(Cc1cccnc1)N1CC[C@@H]2[C@@H](CO)Nc3ccc(C#Cc4ccccc4F)cc3[C@@H]21,nt,nt,nt,3.3,nt
O=C(Nc1ccc(S(=O)(=O)N2CCCC2)cc1)c1ccc(OCC2CCCO2)cc1 (stereo unspecified),0.2,41.4,-2.2,-19.8*,0.5
Cc1c(CCC(=O)NCC(=O)O)c(=O)oc2cc3occ(-c4ccccc4)c3cc12,-0.2,0.4,-50.3,-20.1*,-107.9
COc1cc(NC(=O)c2ccc([N+](=O)[O-])o2)ccc1NC(=O)c1ccco1,-0.3,0.0,-0.6,-21.7*,4.9
Cc1ccc(S(=O)(=O)NCC[C@@H]2CC[C@@H](NC(=O)c3cccc(F)c3)[C@H](CO)O2)cc1,nt,-0.5,nt,-1.1,nt
CCCC(=O)Nc1c(-c2ccccc2OC)c(=O)c2ccccc2n1C,0.9,0.2,-22.5,14.0,-56.2
C[C@@H]1CN(C)C(=O)c2cc(N(C)C)ccc2O[C@@H]1CN(C)S(C)(=O)=O,nt,nt,nt,0.1,nt
Cc1ccccc1NS(=O)(=O)c1cccc2nonc12,-0.6,0.3,-2.0,3.4,-7.7
Cc1noc(C)c1NC(=O)N(C)C[C@@H]1Oc2ncc(C#CC3CCCC3)cc2C(=O)N([C@@H](C)CO)C[C@H]1C,nt,0.0,nt,1.8,nt
CCCN(C)C[C@@H]1Oc2cc(-c3cncnc3)ccc2S(=O)(=O)N([C@@H](C)CO)C[C@@H]1C,nt,nt,nt,0.7,nt
Cc1cc(Br)ccc1NC(=O)c1ccco1,-0.5,0.1,-3.0,-22.3*,-1.1
O=S(=O)(Nc1ccc2nc(C(F)(F)F)[nH]c2c1)c1ccccc1,0.0,nt,2.9,nt,8.2
NC(=O)NC(c1ccccc1)c1cccc2ccccc12 (stereo unspecified),0.2,0.0,-2.6,-33.4*,-8.8
O=C(O)[C@H](Cc1ccccc1)N1C(=O)c2c(Cl)c(Cl)c(Cl)c(Cl)c2C1=O,0.4,5.8*,-1.1,-39.2*,0.0
Cc1ccc(C(=O)NCCC2=CCCCC2)cc1S(=O)(=O)N1CCCCC1,0.0,-0.2,0.7,-16.8,-1.0
Cc1ccc([C@H]2C[C@H](O)[C@@H](n3cc(COC(=O)c4ccccc4)nn3)CN2Cc2cccs2)cc1,-0.4,0.4,8.4,-1.3,7.0
COc1ccccc1C#Cc1ccc([C@H]2[C@H](CO)N3CCCCN(S(C)(=O)=O)C[C@@H]23)cc1,nt,0.3,nt,6.5,nt
COc1ccc(NC(=O)N(C)C[C@H]2Oc3ncc(-c4cccnc4)cc3C(=O)N([C@H](C)CO)C[C@@H]2C)cc1,nt,0.0,nt,8.9,nt
C[C@@H]1CN([C@@H](C)CO)C(=O)Cc2cc(NS(=O)(=O)c3cccs3)ccc2O[C@H]1CN(C)Cc1ccncc1,nt,-0.2,nt,-2.5,nt
CS(=O)(=O)N(C(=O)NC(=O)NC12CC3CC(CC(C3)C1)C2)C1CCCCC1,0.5,44.1*,0.2,9.0,3.6
SMILES,KLK7 zymogen act,FGF22 binding,ADAM17 inh,Ecoli rRNA inh,ADAM10 inh
Cc1ccccc1CN1C(=O)C(C)S/C1=N/N=C/c1ccco1 (stereo unspecified),0.8,0.0,0.0,-23.4*,-0.4
COc1ccc(NC(=O)c2c(F)cccc2Cl)cc1S(=O)(=O)N1CCOCC1,0.0,43.0*,-1.0,5.3,-0.3
CC(C)[C@H]1C(=O)N[C@H](c2ccc3c(c2)OCO3)CC=CC[C@@H](C)Oc2ccccc2C(=O)N1C (mixture of isomers),nt,nt,nt,-3.5,nt
CCN(CC)CCOC(=O)C(Cc1ccco1)Cc1cccc2ccccc12 (stereo unspecified),0.6,-0.1,-1.9,-34.2*,6.0
CC1CCN(S(=O)(=O)c2ccc(C(=O)Nc3nnc(-c4ccco4)o3)cc2)CC1,-0.2,0.1,-1.3,-35.0,0.8
Cn1c(CSc2nc3ccc(Br)cc3[nH]2)nc2ccccc21,1.9,0.1,-20.1,-21.6*,-61.9
Cc1ccc(CNS(=O)(=O)c2ccc([N+](=O)[O-])cc2)cc1,-0.3,-0.2,8.1,16.5,9.2
O=C(c1ccc(CSc2ccccc2)cc1)N1CCN(c2ccccc2)CC1,0.8,43.4*,0.1,-5.0,-2.3
COc1ccc(NC(=O)CN(C)C(=O)c2cn(-c3ccccc3)nc2-c2ccc(F)cc2)cc1,0.5,0.4,6.7,-24.6,7.0
Oc1ccc(Cl)cc1CNCc1ccc(Cl)cc1,-0.4,0.2,-1.7,-1.5,1.1
COc1ccc(OC)c(CNn2c(-c3cccc(C)c3)nc3ccccc3c2=O)c1,0.0,nt,-4.6,nt,-1.3
Cc1ccc(Cc2c(-c3ccc(Br)cc3)nc3ccc(Cl)cn23)cc1,-1.0,-0.1,-5.5,-26.6*,-12.5
CC(C)(C)OC(=O)NCCCC[C@H](NC(=O)c1nc[nH]c1C(=O)N[C@@H](CCCCNC(=O)OC(C)(C)C)C(=O)OC(C)(C)C)C(=O)OC(C)(C)C,-0.1,0.1,0.2,16.7,11.4
O=C(N=Nc1c(O)[nH]c2ccc(Br)cc12)c1ccccc1-n1cccc1,0.6,0.0,5.9,-29.0*,19.1
O=C(NCc1ccc(Cl)cc1)c1cccc(S(=O)(=O)N2CCCC2)c1,0.0,0.0,-3.1,-19.0*,-0.9
COc1ccc(CN(C(=O)c2oc3ccccc3c2C)C2CCS(=O)(=O)C2)cc1OC (stereo unspecified),0.4,nt,-4.0,nt,-7.6
COc1cc(OC)c(C(=O)/C=C/c2ccc(OCc3ccccc3)c(OC)c2)c(OC)c1,-0.5,-0.1,7.4,0.0,7.5
O=C(Cn1nnc(-c2ccccc2)n1)N1CCN(c2ccc(F)cc2)CC1,-0.7,42.9*,-2.7,9.1,1.4

# Bioassay records from PubChem BioAssay.
